Data reported in PubChem BioAssay (EPA / NIEHS).
The source made the active and inactive calls. The calls were made as follows: active = hit-call score of the fitted dose curve at least 0.9, where 1 is the maximum; inactive = score below 0.9.

Tests used:
Settings in all cases: mRNA level, 48 h; actives raise or lower the signal
[1] = read-out: Peroxisomal acyl-coenzyme A oxidase 1 (ACOX1) gene, ACOX1 (gene 51); assay: LTEA_HepaRG_ACOX1: Life Technologies and Expression Analysis (LTEA) Assay for Peroxisomal acyl-coenzyme A oxidase 1 (ACOX1) gene using HepaRG (AID 2283467)
How it was run: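 Differentiated human HepaRG cells were exposed in duplicate for 48 h in serum-free induction medium to eight half-log concentrations up to 100 uM in 0.5% DMSO. ACOX1 mRNA was then quantified by TaqMan qRT-PCR, normalized to ACTB, GAPDH and POLR2A.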

[2] = read-out: Bcl-2 (BAD) gene, BAD (gene 572); assay: LTEA_HepaRG_BAD: Life Technologies and Expression Analysis (LTEA) Assay for Bcl-2 (BAD) gene using HepaRG (AID 2283469)
How it was run: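 Differentiated human HepaRG cells in serum-free induction medium were exposed in duplicate for 48 h to eight concentrations (top 100 uM, half-log steps, 0.5% DMSO). BAD mRNA was quantified by qRT-PCR normalised to ACTB, GAPDH and POLR2A, with bidirectional fitting versus DMSO.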

[3] = read-out: Bcl-2 (BAX) gene, BAX (gene 581); assay: LTEA_HepaRG_BAX: Life Technologies and Expression Analysis (LTEA) Assay for Bcl-2 (BAX) gene using HepaRG (AID 2283470)
How it was run: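 Concentration-response endpoint fitted in both directions relative to 0.5% DMSO vehicle. Human HepaRG cultures receive test chemicals for 48 h at up to 100 uM; BAX mRNA is quantified by qRT-PCR against housekeeping genes.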

[4] = read-out: adenosine kinase (ADK) gene, ADK (gene 132); assay: LTEA_HepaRG_ADK: Life Technologies and Expression Analysis (LTEA) Assay for adenosine kinase (ADK) gene using HepaRG (AID 2283471)
How it was run: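 Differentiated HepaRG cells dosed 48 h in serum-free induction medium, 0.5% DMSO vehicle, eight half-log concentrations from 100 uM, in duplicate. ADK mRNA by TaqMan qRT-PCR normalised to ACTB, GAPDH, POLR2A; bidirectional fit versus DMSO.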

[5] = read-out: Alpha-fetoprotein (AFP) gene, AFP (gene 174); assay: LTEA_HepaRG_AFP: Life Technologies and Expression Analysis (LTEA) Assay for Alpha-fetoprotein (AFP) gene using HepaRG (AID 2283472)
How it was run: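 After a 48 h plating period, cells are moved to serum-free induction medium and dosed in duplicate (100 uM maximum, half-log dilutions, 0.5% DMSO) for another 48 h. Total RNA goes to TaqMan qRT-PCR; AFP signal is housekeeping-normalized.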

[6] = read-out: BCL2L11 (gene 10018); assay: LTEA_HepaRG_BCL2L11: Life Technologies and Expression Analysis (LTEA) Assay for Bcl-2 (BCL2L11) gene using HepaRG (AID 2283473)
How it was run: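 Cells were plated, cultured 48 h, switched to serum-free induction medium, then dosed in duplicate for 48 h at eight half-log concentrations up to 100 uM. Lysates underwent RNA isolation and TaqMan qRT-PCR; gain or loss versus DMSO was fitted.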

[7] = read-out: Apolipoprotein A-V (APOA5) gene, APOA5 (gene 116519); assay: LTEA_HepaRG_APOA5: Life Technologies and Expression Analysis (LTEA) Assay for Apolipoprotein A-V (APOA5) gene using HepaRG (AID 2283474)
How it was run: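 Human liver HepaRG cells are treated 48 h with test chemicals (100 uM top, half-log dilutions, 0.5% DMSO). APOA5 mRNA induction or loss is measured by qRT-PCR relative to vehicle.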

[8] = read-out: Apoptosis regulator Bcl-2 (Homo sapiens) (UniProt P10415); assay: LTEA_HepaRG_BCL2: Life Technologies and Expression Analysis (LTEA) Assay for Bcl-2 gene using HepaRG (AID 2283475)
How it was run: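 Expression change of BCL2 mRNA in HepaRG after 48 h dosing, quantified by TaqMan qRT-PCR against three endogenous controls. Concentration-response used eight points up to 100 uM, vehicle 0.5% DMSO.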

[9] = read-out: Bcl-2 (BID) gene, BID (gene 637); assay: LTEA_HepaRG_BID: Life Technologies and Expression Analysis (LTEA) Assay for Bcl-2 (BID) gene using HepaRG (AID 2283476)
How it was run: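 Gain or loss of BID expression is fitted relative to 0.5% DMSO vehicle. Human HepaRG liver cells received a 48 h chemical exposure over an eight-point concentration range.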

[10] = read-out: Caspase-3 (Homo sapiens) (UniProt P42574); assay: LTEA_HepaRG_CASP3: Life Technologies and Expression Analysis (LTEA) Assay for cysteine-aspartic acid protease (CASP3) using HepaRG (AID 2283477)
How it was run: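 In HepaRG liver cells dosed for 48 h at up to 100 uM (eight-point, duplicate), CASP3 expression changes are scored by qRT-PCR. Activity is fitted in both directions with 0.5% DMSO as baseline.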

[11] = read-out: Cytochrome P450 (CYP24A1), CYP24A1 (gene 1591); assay: LTEA_HepaRG_CYP24A1: Life Technologies and Expression Analysis (LTEA) Assay for Cytochrome P450 (CYP24A1) using HepaRG (AID 2283478)
How it was run: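 Human liver HepaRG cultures receive each chemical for 48 h across an eight-point half-log series topping at 100 uM in 0.5% DMSO. Induction or suppression of CYP24A1 mRNA is scored relative to vehicle after housekeeping-gene normalization.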

[12] = read-out: Cytochrome P450 (CYP1A2), CYP1A2 (gene 1544); assay: LTEA_HepaRG_CYP1A2: Life Technologies and Expression Analysis (LTEA) Assay for Cytochrome P450 (CYP1A2) using HepaRG (AID 2283479)
How it was run: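 Assesses CYP1A2 mRNA in human HepaRG liver cells after 48 h chemical exposure at up to 100 uM. Values come from qRT-PCR with bidirectional curve fitting relative to DMSO.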

[13] = read-out: cysteine-aspartic acid protease (CASP8), CASP8 (gene 841); assay: LTEA_HepaRG_CASP8: Life Technologies and Expression Analysis (LTEA) Assay for cysteine-aspartic acid protease (CASP8) using HepaRG (AID 2283480)
How it was run: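 Differentiated human HepaRG cells, plated 48 h then switched to serum-free induction medium, were exposed in duplicate for 48 h to 8 half-log concentrations up to 100 uM in 0.5% DMSO. CASP8 mRNA was quantified by qRT-PCR, normalized to ACTB/GAPDH/POLR2A.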

[14] = read-out: Cytochrome P450 (CYP2B6), CYP2B6 (gene 1555); assay: LTEA_HepaRG_CYP2B6: Life Technologies and Expression Analysis (LTEA) Assay for Cytochrome P450 (CYP2B6) using HepaRG (AID 2283481)
How it was run: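 Using 48 h treatment of HepaRG cells in serum-free induction medium, concentrations spanned half-log steps from 100 uM in 0.5% DMSO vehicle. CYP2B6 mRNA induction or loss is scored by qRT-PCR against DMSO.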

[15] = read-out: Cytochrome P450 2C19 (Homo sapiens) (UniProt P33261); assay: LTEA_HepaRG_CYP2C19: Life Technologies and Expression Analysis (LTEA) Assay for CYP2C19 using HepaRG (AID 2283482)
How it was run: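 Human HepaRG liver cells received test chemicals for 48 h (highest 100 uM, half-log dilutions in 0.5% DMSO). CYP2C19 mRNA induction or loss is read by multiplexed qRT-PCR and fitted in both directions versus vehicle.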

[16] = read-out: CYP2C8 (gene 1558); assay: LTEA_HepaRG_CYP2C8: Life Technologies and Expression Analysis (LTEA) Assay for CYP2C8 using HepaRG (AID 2283483)
How it was run: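 Differentiated human HepaRG cells were exposed for 48 h in serum-free induction medium to eight half-log concentrations up to 100 uM in 0.5% DMSO, in duplicate. CYP2C8 mRNA was measured by TaqMan qRT-PCR, normalized to ACTB, GAPDH and POLR2A, and fitted bidirectionally against DMSO.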

[17] = read-out: CYP2C9 (gene 1559); assay: LTEA_HepaRG_CYP2C9: Life Technologies and Expression Analysis (LTEA) Assay for CYP2C9 using HepaRG (AID 2283484)
How it was run: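 Differentiated human HepaRG cells were exposed 48 h in serum-free induction medium to eight half-log concentrations up to 100 uM in 0.5% DMSO. CYP2C9 mRNA was measured by qRT-PCR, normalized to ACTB, GAPDH and POLR2A, and fitted bidirectionally against DMSO.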

[18] = read-out: CYP2E1 (gene 1571); assay: LTEA_HepaRG_CYP2E1: Life Technologies and Expression Analysis (LTEA) Assay for CYP2E1 using HepaRG (AID 2283485)
How it was run: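 Differentiated HepaRG cells were treated in duplicate for 48 h with chemicals in 0.5% DMSO, from 100 uM downward in half-log dilutions. RNA was then analysed by qRT-PCR for CYP2E1 induction or loss.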

[19] = read-out: CYP4A11 (gene 1579); assay: LTEA_HepaRG_CYP4A11: Life Technologies and Expression Analysis (LTEA) Assay for CYP4A11 using HepaRG (AID 2283486)
How it was run: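 Readout is CYP4A11 mRNA induction or suppression (qRT-PCR, ACTB/GAPDH/POLR2A normalization) in human HepaRG cells after 48 h chemical treatment, concentrations to 100 uM in 0.5% DMSO, fitted bidirectionally against vehicle.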

[20] = read-out: Alkaline Phosphatase, Placental (ALPP) gene, ALPP (gene 250); assay: LTEA_HepaRG_ALPP: Life Technologies and Expression Analysis (LTEA) Assay for Alkaline Phosphatase, Placental (ALPP) gene using HepaRG (AID 2283468)
How it was run: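 Expression of ALPP was quantified by qRT-PCR against three housekeeping genes in human HepaRG cultures treated for 48 h with an eight-point concentration series up to 100 uM. Activity in either direction was fitted relative to 0.5% DMSO.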

Measured: AC50

Chain of Apoptosis regulator Bcl-2 (Homo sapiens) (P10415 whole entry, looked up): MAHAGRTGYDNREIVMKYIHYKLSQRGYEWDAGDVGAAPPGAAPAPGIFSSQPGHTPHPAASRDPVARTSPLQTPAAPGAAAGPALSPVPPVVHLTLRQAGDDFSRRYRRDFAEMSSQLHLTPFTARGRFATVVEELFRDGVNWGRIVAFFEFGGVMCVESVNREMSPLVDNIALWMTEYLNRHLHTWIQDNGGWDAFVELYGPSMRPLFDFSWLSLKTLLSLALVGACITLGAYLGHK
Chain of Cytochrome P450 2C19 (Homo sapiens) (P33261 whole entry, looked up): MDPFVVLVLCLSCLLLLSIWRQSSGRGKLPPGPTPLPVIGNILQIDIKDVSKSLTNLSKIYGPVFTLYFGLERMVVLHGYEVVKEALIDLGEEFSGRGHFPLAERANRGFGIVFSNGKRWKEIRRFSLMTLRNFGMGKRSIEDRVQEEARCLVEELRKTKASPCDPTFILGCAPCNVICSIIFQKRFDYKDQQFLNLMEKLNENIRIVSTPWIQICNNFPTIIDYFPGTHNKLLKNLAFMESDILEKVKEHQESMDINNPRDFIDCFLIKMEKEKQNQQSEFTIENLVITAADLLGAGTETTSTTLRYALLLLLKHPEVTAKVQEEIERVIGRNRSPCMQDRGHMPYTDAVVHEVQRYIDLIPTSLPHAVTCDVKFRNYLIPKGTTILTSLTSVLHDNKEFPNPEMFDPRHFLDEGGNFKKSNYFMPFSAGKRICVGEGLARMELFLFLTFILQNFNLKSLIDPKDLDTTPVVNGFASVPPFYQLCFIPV
Chain of Caspase-3 (Homo sapiens) (P42574 whole entry, looked up): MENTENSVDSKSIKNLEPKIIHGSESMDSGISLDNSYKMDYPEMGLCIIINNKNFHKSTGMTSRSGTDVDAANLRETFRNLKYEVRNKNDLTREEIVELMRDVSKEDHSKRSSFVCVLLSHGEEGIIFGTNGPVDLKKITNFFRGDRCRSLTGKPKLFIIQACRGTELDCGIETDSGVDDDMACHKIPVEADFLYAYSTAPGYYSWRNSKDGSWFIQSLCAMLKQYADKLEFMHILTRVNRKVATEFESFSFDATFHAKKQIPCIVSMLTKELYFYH

Clc1ccc(C(Cl)(Cl)Cl)cc1
inactive: [1] | [2] | [3] | [4] | [5] | [6] | [7] | [8] | [9] | [10] | [11] | [12] | [13] | [14] | [15] | [16] | [17] | [18] | [19]

ClC1=C(Cl)[C@]2(Cl)[C@@H]3[C@@H]4C[C@@H]([C@H]5O[C@@H]45)[C@@H]3[C@@]1(Cl)C2(Cl)Cl
inactive: [20] | [2] | [3] | [6] | [7] | [9] | [11] | [12] | [17]
active: [1] 0.0311 µM | [4] 0.0386 µM | [5] 0.0145 µM | [8] 50 µM | [10] 0.0261 µM | [14] 1.58 µM | [15] 12.3 µM | [18] 22.4 µM | [19] 31.5 µM

C[C@]12CCC(=O)C=C1CC[C@@H]1[C@@H]2CC[C@]2(C)C(=O)CC[C@@H]12
inactive: [1] | [2] | [3] | [4] | [6] | [8] | [10] | [11] | [13] | [14] | [16] | [17]
active: [5] 50 µM | [7] 50 µM | [9] 50 µM | [12] 50 µM | [15] 10.4 µM | [18] 1.16 µM | [19] 85.7 µM

CC(c1ccc(O)cc1)(c1ccc(O)cc1)c1ccc(O)cc1
active: [1] 70.5 µM | [20] 0.895 µM | [4] 75.7 µM | [6] 82.2 µM | [9] 3.86 µM | [10] 87.5 µM | [12] 21.8 µM | [14] 31.3 µM | [15] 29 µM | [17] 50 µM | [18] 80.5 µM
inactive: [2] | [3] | [5] | [7] | [8] | [11] | [16] | [19]

CC(C)C(=O)OCC(C)(C)C(OC(=O)C(C)C)C(C)C (centres undefined)
inactive: [1] | [20] | [2] | [3] | [4] | [5] | [6] | [7] | [8] | [9] | [10] | [11] | [12] | [13] | [14] | [15] | [16] | [17] | [18] | [19]

Cc1cc2c3c(c1)C(c1ccccc1)=N[C@@H](NC(=O)c1ccncc1)C(=O)N3CC2
active: [5] 50 µM | [7] 62.5 µM | [12] 23.1 µM | [15] 3.58 µM | [18] 17.9 µM | [19] 40.4 µM
inactive: [1] | [2] | [3] | [4] | [6] | [8] | [9] | [10] | [11] | [13] | [14] | [16] | [17]
